Data reported in PubChem BioAssay.
Values joined by “and” are separate entries in the source; they are usually repeats but may differ in a detail not shown here. Equal entries are not always repeated. Active and inactive are the calls of the source. Cut-off read from the data, not from the text of the source, unless noted: active = parasite load remaining mostly below about 12% (no sharp cut-off); inactive = mostly above about 10%. Numbered stars: 1 amine (or outer) side, 2 acyl side, 3 side chain; on linkers, the order of the positions; unused ones are H or OH. Bridge positions count the residues as written; N and C are the ends. Square brackets hold non-standard residues; d marks the D form. Peptide text beside a SMILES is read from it. I, II: the chains in the order shown. Actinocin(9to1) = Cc1c2oc3c(C)ccc(C(=O)[*:1])c3nc-2c(C(=O)[*:2])c(N)c1=O; NMeV = CN[CH](C(=O)O)C(C)C; Orn = NCCC[CH](N)C(=O)O; Sar = CNCC(=O)O

What was measured:
[1] = liver-stage malaria parasite growth inhibition, primary screen, cell-based, HepG2, luciferase luminescence, HepG2 viability (AID 624349);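 note: 100% = mean of DMSO negative control wells on the same plate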; conditions: P. berghei liver stage in HepG2, luciferase luminescence, concentration not given here; parasite load remaining: stronger effect = lower value; viability: measured here: HepG2 viability without parasites
[2] = differential killing of epithelial or mesenchymal cells, primary screen, imaging, PC-3E GFP, TEM4-18 mCherry, co-culture (AID 1345086;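 active = compounds killing one labelled cell type while sparing the other, by normalised counts and ratio limits, not self-fluorescent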;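 for all read-outs here: cells exposed to compound for 72 h before imaging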;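 for red/green cell ratio (normalised): normalised mesenchymal count divided by normalised epithelial count so high means epithelial killing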); conditions: imaging cell counts, at 1 µM; for red/green cell ratio (normalised): actives lie on both sides, counts scaled to control wells, 1 = unselective
[3] = sensitizers of A549 cells to miR-34 induction, primary screen, imaging, A549 dox-inducible miR-34, nuclei and caspase counts (AID 1347080;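 active = compounds whose cell count with miR-34 switched on is under 0.7 times the count with it off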); conditions: A549 miR-34 inducible, Hoechst nuclei count, 48 h
[4] = hESC survival regulators, cell-based (AID 493140; call rule not given here;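 note: cells exposed to compounds for four days before counting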); conditions: human embryonic stem cell survival screen; stronger effect = higher value
[5] = measured here: epithelial PC-3E GFP cell survival
[6] = measured here: mesenchymal TEM4-18 mCherry cell survival
[7] = stronger effect = lower value, cell number ratio, induced over uninduced
[8] = measured here: relative caspase fold change +Dox/-Dox
[9] = measured here: total cells with miR-34 induction, stronger effect = lower value
[10] = measured here: total cells without miR-34 induction

| Compound | parasite load remaining [1] | viability [1] | red/green cell ratio (normalised) [2] | normalised cell number [2, 5] | normalised cell number [2, 6] | fold change [3, 7] | fold change [3, 8] | cell count [3, 9] | cell count [3, 10] | survival [4] |
| --- | --- | --- | --- | --- | --- | --- | --- | --- | --- | --- |
| CC(C)CC1NC(=O)C(CCCN)NC(=O)C(C(C)C)NC(=O)C(Cc2ccc(O)cc2)NC(=O)C(CCC(=O)O)NC(=O)C(CC(=O)O)NC(=O)C(Cc2ccccc2)NC(=O)C(Cc2ccccc2)NC(=O)C2CCCN2C(=O)C(Cc2ccccc2)NC1=O (stereo not given) (cyclo(DEYV[Orn]LFPFF); configuration not given here) | 7.69% (inactive) and 0.08% (inactive) | 49.2% and 36.8% | 0.75 (inactive) | 0.47 | 0.35 | 1.12 (inactive) | 0.824 | 1510 | 1350 |  |
| OC[C@H]1OC([S-])[C@H](O)[C@@H](O)[C@@H]1O.[Au+] (stereo not given in full) | 51.4% (inactive) | 97.6% | 0.82 (inactive) | 1.15 | 0.95 | 0.865 (inactive) | 2.52 | 9290 | 10700 |  |
| CCCCCC(O)C1C(=O)OC(C)C(O)/C=C/C=C/C=C/C=C/C=C(\C)C(O)CC(O)CC(O)CC(O)CC(O)CC(O)CC1O (stereo not given) | 18% (inactive) | 94.9% | 1.13 (inactive) | 0.84 | 0.95 | 0.935 (inactive) | 2.39 | 11500 | 12300 |  |
| CCCCCCCCCCCCCCCC(=O)OC[C@H](NC(=O)C(Cl)Cl)[C@H](O)c1ccc([N+](=O)[O-])cc1 | 77.1% (inactive) | 134% | 1.04 (inactive) | 1.01 | 1.06 | 0.906 (inactive) | 2.23 | 10500 | 11500 |  |
| Cc1c2oc3c(C)ccc(C(=O)OC(C)C4NC(=O)C(C(C)C)N(C)C(=O)CN(C)C(=O)C5CCCN5C(=O)C(C(C)C)NC4=O)c3nc-2c(C(=O)OC(C)C2NC(=O)C(C(C)C)N(C)C(=O)CN(C)C(=O)C3CCCN3C(=O)C(C(C)C)NC2=O)c(N)c1=O (stereo not given) (I: cyclo([Sar][NMeV]TVP) / II: cyclo([Sar][NMeV]TVP); linker I:3-II:3 via Actinocin(9to1); configuration not given here) | -0.105% (inactive) | 76.4% | 1.97 (active) | 0.25 | 0.49 | 0.996 (inactive) | 1.67 | 2910 | 2920 |  |
| CC1C/C=C/C=C/C=C/C=C/C(O[C@@H]2O[C@H](C)[C@@H](O)[C@H](N)[C@@H]2O)CC2OC(O)(CC(O)CC3OC3/C=C/C(=O)O1)CC(O)C2C(=O)O (stereo not given in full) | 78.2% (inactive) | 102% | 1.02 (inactive) | 1.04 | 1.06 | 0.858 (inactive) | 2.95 | 11800 | 13800 |  |
| CS(=O)(=O)c1ccc(C(O)[C@H](CF)NC(=O)C(Cl)Cl)cc1 (stereo not given in full) | 50.1% (inactive) | 102% | 0.78 (inactive) | 0.91 | 0.71 | 0.945 (inactive) | 2.12 | 10700 | 11400 |  |
| C[C@]12CCC(=O)C=C1C=CC1C2CC[C@@]2(C)C1CC[C@@]21CCC(=O)O1 (stereo not given in full) | 99.9% (inactive) and 38.4% (inactive) | 91.3% and 97% | 0.76 (inactive) | 1.2 | 0.92 | 0.895 (inactive) | 1.44 | 11200 | 12500 |  |
| C[C@H]1CC2C([C@@H](O)C[C@@]3(C)C2CC[C@]3(O)C(=O)COC(=O)CCC(=O)O)[C@@]2(C)C=CC(=O)C=C12 (stereo not given in full) | 83.5% (inactive) | 148% | 0.8 (inactive) | 1.3 | 1.04 | 0.962 (inactive) | 2.48 | 7610 | 7910 |  |
| CCc1cc(Cl)c(OC)c(C(=O)NCC2CCCN2CC)c1O (stereo not given) |  |  | 0.67 (inactive) | 1.29 | 0.86 | 0.847 (inactive) | 0.822 | 7250 | 8550 | 1.5 (inactive) |
| C[C@]12C=CC(=O)C=C1CCC1C2[C@@H](O)C[C@@]2(C)C1CC[C@]2(O)C(=O)COC(=O)CCC(=O)O (stereo not given in full) | 61.5% (inactive) | 98% | 0.99 (inactive) | 1.15 | 1.14 | 0.822 (inactive) | 2.28 | 7880 | 9580 |  |
| CC(=O)c1cc2ccccc2oc1=O | 80.8% (inactive) | 96.7% | 0.84 (inactive) | 1.16 | 0.98 | 0.915 (inactive) | 1.42 | 8970 | 9810 | 6.92 (inactive) |
| O=C(OC[C@H]1O[C@H](OC(=O)c2cc(O)c(O)c(OC(=O)c3cc(O)c(O)c(O)c3)c2)[C@H](OC(=O)c2cc(O)c(O)c(OC(=O)c3cc(O)c(O)c(O)c3)c2)[C@@H](OC(=O)c2cc(O)c(O)c(OC(=O)c3cc(O)c(O)c(O)c3)c2)[C@@H]1OC(=O)c1cc(O)c(O)c(OC(=O)c2cc(O)c(O)c(O)c2)c1)c1cc(O)c(O)c(OC(=O)c2cc(O)c(O)c(O)c2)c1 | 58.2% (inactive) and 73.8% (inactive) | 119% and 101% | 1.23 (inactive) | 1.24 | 1.52 | 0.602 (active) | 1.46 | 4260 | 7070 |  |
| C=C1CC[C@H](O)C/C1=C/C=C1\CCCC2(C)C1CCC2C(C)CCCC(C)C (stereo not given in full) | 36.2% (inactive) | 104% | 1.03 (inactive) | 1.11 | 1.14 | 0.909 (inactive) | 2.89 | 11700 | 12900 |  |
| NC(Cc1c[nH]c2ccccc12)C(=O)O (stereo not given) | 149% (inactive) and 37.9% (inactive) | 72.8% and 89.5% | 1.24 (inactive) | 0.98 | 1.22 | 0.933 (inactive) | 2.24 | 11800 | 12700 |  |
